Most compounds without a hit are left out; they make up all but 4% or so of the library.
Mtb betalactam: beta-lactam sensitization of Mtb H37Rv | inhibition, % at 25 µM | 330,000 tested, 0.27% active | AID 434955 | M. tuberculosis H37Rv growth with meropenem, percent inhibition;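 note: growth measured after seven days incubation then overnight dye step; 0% = bacteria only wells and 100% = bacteria with antibiotic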
RecA splice inh: inhibitors of M. tuberculosis RecA intein splicing. inhibition, % (concentration not given with the values). AID 2221. cell-free RecA intein splicing, fluorescence. 290,000 tested, 0.75% active. P9WHJ3; in the data active = inhibition above about 30%; inconclusive = no clear call, values can overlap the other calls;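 note: 0% = vehicle wells and 100% = reference inhibitor control wells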
Rv3671c protease: inhibitors of M. tuberculosis serine protease Rv3671c; P9WHR9; inhibition, % at 5.96 µM; 320,000 tested, 0.048% active; AID 2606; in the data active = inhibition above about 38%;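 note: extracellular domain of Rv3671c used as enzyme; 0% = enzyme with DMSO and 100% = no enzyme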
Mtb UGM inh: blocks M. tuberculosis UGM enzyme | P9WIQ1 | purified UGM, fluorescence polarization probe displacement | inhibition, % at 10 µM | 320,000 tested, 0.06% active; in the data active = inhibition above about 10%, passing the limit was not always enough; inconclusive = no clear call, values can overlap the other calls
FBA Mtb inh: Mtb fructose-bisphosphate aldolase inhibition; P9WQA3; purified M. tuberculosis FBA, fluorescence read-out; inhibition, % at 1 µM; 360,000 tested, 2.3% active; AID 588726; in the data active = inhibition above about 27%;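 note: 0% = vehicle and 100% = reference inhibitor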
Target sequence (P9WQA3 whole entry, looked up): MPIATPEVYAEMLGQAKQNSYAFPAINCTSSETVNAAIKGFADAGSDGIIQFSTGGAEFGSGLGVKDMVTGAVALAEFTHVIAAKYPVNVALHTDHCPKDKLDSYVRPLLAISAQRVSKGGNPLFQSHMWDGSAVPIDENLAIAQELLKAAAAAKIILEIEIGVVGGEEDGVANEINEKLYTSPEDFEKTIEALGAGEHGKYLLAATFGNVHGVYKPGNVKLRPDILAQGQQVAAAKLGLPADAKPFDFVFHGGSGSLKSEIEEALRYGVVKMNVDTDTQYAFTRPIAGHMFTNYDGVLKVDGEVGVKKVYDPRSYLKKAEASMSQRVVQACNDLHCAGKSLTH
GDH-TPI inh: counter-screen for M. tuberculosis FBA inhibitors: GDH-TPI coupled enzymes. GDH-TPI coupled enzyme counterscreen, NADH absorbance. inhibition, % at 4.8 µM. 360,000 tested, 1.2% active; in the data active = inhibition above about 30%;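 note: 0% = DMSO wells and 100% = wells lacking the enzyme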
GFP chromophore: counter-screen: blocks GFP chromophore formation. AID 434968. EC50, µM. 2,100 tested, 83% active. cell-free GFP chromophore formation, fluorescence. shares compounds with RecA splice inh
* hit, by the source's call. Unless noted, the rule behind the calls is not given here.

For O=C(c1cccs1)[C@@H]1[C@@H]2C(=O)N(Cc3ccc4c(c3)OCO4)C(=O)[C@@H]2C2c3ccccc3C=CN21 (stereo partly specified) the results were Mtb betalactam 4, RecA splice inh 38*, Rv3671c protease -22, Mtb UGM inh 2 and GFP chromophore 4.2*.
Screening COc1cc(/C=C2/C(=O)N(c3ccc([N+](=O)[O-])cc3)N=C2N2CCOCC2)ccc1O returned Mtb betalactam 76, RecA splice inh 46*, Rv3671c protease -182, Mtb UGM inh 2, FBA Mtb inh -7, GDH-TPI inh 39* and GFP chromophore 23*.
For O=C(c1c[nH]c(C(=O)C(Cl)(Cl)Cl)c1)c1ccccc1Cl the results were Mtb betalactam -4, RecA splice inh 32*, Rv3671c protease -2, Mtb UGM inh -3, FBA Mtb inh -1, GDH-TPI inh -8 and GFP chromophore 25*.
For N#C/C(=C\c1cc(Cl)c(OCc2ccc(Cl)cc2)c(Cl)c1)C(N)=O the results were Mtb betalactam 19, RecA splice inh 44*, Rv3671c protease -11, Mtb UGM inh 0 and GFP chromophore >38.
COc1ccc(N2CCN(C(=O)c3ccc(Oc4ccc(C(F)(F)F)cn4)cc3)CC2)cc1 was read as Mtb betalactam 64, RecA splice inh 31*, Rv3671c protease 1, Mtb UGM inh 0, FBA Mtb inh -2, GDH-TPI inh 14 and GFP chromophore >38.
Screening CC(NC(=O)/C(C#N)=C/c1ccc(Cl)c([N+](=O)[O-])c1)c1ccccc1 (stereo unspecified) returned Mtb betalactam 81, RecA splice inh 62*, Rv3671c protease -10, Mtb UGM inh 0 and GFP chromophore 14*.
`CCc1ccc(S(=O)(=O)Nc2ccc(O)c3ccccc23)cc1` gave Mtb betalactam 10, RecA splice inh 92*, Rv3671c protease -4, Mtb UGM inh 0, FBA Mtb inh 5, GDH-TPI inh -4 and GFP chromophore 0.15*.
CC1=NN(c2ccc(F)cc2)C(=O)C1C(c1cccc(O)c1)c1c(C)[nH]n(-c2ccc(F)cc2)c1=O (stereo unspecified) was read as Mtb betalactam 2, RecA splice inh 97*, Rv3671c protease -112, Mtb UGM inh 1, FBA Mtb inh 1, GDH-TPI inh 3 and GFP chromophore 1.8*.
Cc1c(OCC(=O)NC(Cc2c[nH]c3ccc(O)cc23)C(=O)O)ccc2c3c(c(=O)oc12)CCC3 (stereo unspecified) was read as Mtb betalactam -3, RecA splice inh -7, Rv3671c protease -5, Mtb UGM inh 5, FBA Mtb inh 7 and GDH-TPI inh 16.
CC(=O)OCCN(C)c1cc(SC(C)C)c2nonc2c1[N+](=O)[O-] was read as Mtb betalactam -5, RecA splice inh 34*, Rv3671c protease 14, Mtb UGM inh 0, FBA Mtb inh -12, GDH-TPI inh 11 and GFP chromophore >38.
`CS(=O)(=O)c1nc(-c2ccccc2)cc(C(F)(F)F)n1` gave Mtb betalactam 98, RecA splice inh 66*, Rv3671c protease -9, Mtb UGM inh 5, FBA Mtb inh 3, GDH-TPI inh 3 and GFP chromophore 13*.
Screening O=C(Cc1ccccc1F)c1ccc(O)cc1O returned Mtb betalactam -1, RecA splice inh 1, Rv3671c protease 1, Mtb UGM inh 0, FBA Mtb inh -4 and GDH-TPI inh 25.
Screening Cc1cc(C(=O)CCl)c(C)n1CCc1ccc(Cl)cc1 returned Mtb betalactam 100, RecA splice inh 62*, Rv3671c protease 2, Mtb UGM inh 0, FBA Mtb inh 4, GDH-TPI inh 3 and GFP chromophore 21*.
O=C(O)CN1C(=O)/C(=C\c2cccc(OC(=O)c3ccco3)c2)SC1=S was read as Mtb betalactam -4, RecA splice inh 31*, Rv3671c protease 5, Mtb UGM inh 3, FBA Mtb inh -5, GDH-TPI inh 16 and GFP chromophore >38.
NNc1n[nH]c(=S)n1N was read as Mtb betalactam -1, RecA splice inh 78*, Rv3671c protease -13, Mtb UGM inh -1, FBA Mtb inh 0, GDH-TPI inh -1 and GFP chromophore >38.
`C=CCC[C@H](Cc1ccc(F)cc1)C(=O)OC[C@H](C)NC(=O)[C@@H](CC=C)CC(=O)N[C@H](CO)Cc1ccccc1` gave Mtb betalactam 0, Rv3671c protease -4, Mtb UGM inh 2, FBA Mtb inh 0 and GDH-TPI inh -11.
Screening CCCCN1C(=O)C(CC(=O)NCC2CCCCC2)CC(C(=O)N2CCOCC2)=C1C (stereo unspecified) returned FBA Mtb inh -1 and GDH-TPI inh 0.
For CCc1ccc(S(=O)(=O)/N=C2\C=C(Nc3ccc(C(=O)O)cc3)C(=O)c3ccccc32)cc1 the results were Mtb betalactam 5, RecA splice inh 91*, Rv3671c protease -176, Mtb UGM inh -1, FBA Mtb inh -1, GDH-TPI inh 7 and GFP chromophore 0.24*.
For CCCC(=O)Nc1ccc2oc(-c3ccncc3)nc2c1 the results were Mtb betalactam 0, RecA splice inh -1, Rv3671c protease -10, Mtb UGM inh 2, FBA Mtb inh 17 and GDH-TPI inh 19.
O=S(=O)(c1ccc(Br)cc1)c1cnc2ccccc2n1 was read as Mtb betalactam 97, RecA splice inh 9, Rv3671c protease 1, Mtb UGM inh 1, FBA Mtb inh -3 and GDH-TPI inh 8.
For CC(C)c1cccc(C(C)C)c1NC(=O)OC1CCCCC1 the results were FBA Mtb inh -4.
`CC(OC(=O)CNC(=O)c1ccco1)C(=O)N(C)c1ccccc1` (stereo unspecified) gave Mtb betalactam -6, RecA splice inh -1, Rv3671c protease 1, Mtb UGM inh 0, FBA Mtb inh 1 and GDH-TPI inh 1.
`Cc1ccc(N2N=C(c3ccc(Br)cc3)CCC2=O)cc1` gave Mtb betalactam 8, RecA splice inh -2, Rv3671c protease -9, Mtb UGM inh 0, FBA Mtb inh 0 and GDH-TPI inh 3.
For CCOC(=O)C1=C[C@@H](C(C)(C)C)N(S(=O)(=O)c2ccc(C)cc2)[C@H]1c1cccc(Cl)c1 the results were FBA Mtb inh 3.
Screening COCCCNc1oc(/C=C/c2ccccc2)nc1C#N returned Mtb betalactam 1, RecA splice inh -3, Rv3671c protease -4, Mtb UGM inh -1 and GDH-TPI inh 30.
For CCCNC(=O)COc1coc(CN2CCN(c3ccccc3OC)CC2)cc1=O the results were Mtb betalactam -1, RecA splice inh -4, Rv3671c protease -4, Mtb UGM inh 2, FBA Mtb inh 9 and GDH-TPI inh 1.
